The full data set covers some 7,900 targets. This sample favours those with a hit. About 0.6% of all pairs of compound and target were hits.
These targets were tested with C1=CC=C2C(=C1)C3=NNC4=CC=CC(=C43)C2=O (assay: log2 fold change, soluble protein after heating vs DMSO (PISA); higher = thermal stabilisation; K562 cells, 10 uM, 30 min; active = over 0.2 and 3.5 SD of the protein, either way, in both replicates (recomputed)).
Summary of the method: (§1)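 K562 cells at 2×10^6 cells/mL were treated with 10 μM compound for 30 min. Aliquots were heated for 3 min across 48°C-58°C, pooled, and extracted in PBS with 0.5% NP-40 at 4°C; soluble protein was the supernatant after 21,000xg for 90 min. Soluble protein was quantified by TMTpro 16plex LC-MS/MS with channel sums equalised, and reported as log2 fold change in thermal stability against DMSO controls, with values from duplicates.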

UniProt P08243, sequence (P08243 whole entry, looked up): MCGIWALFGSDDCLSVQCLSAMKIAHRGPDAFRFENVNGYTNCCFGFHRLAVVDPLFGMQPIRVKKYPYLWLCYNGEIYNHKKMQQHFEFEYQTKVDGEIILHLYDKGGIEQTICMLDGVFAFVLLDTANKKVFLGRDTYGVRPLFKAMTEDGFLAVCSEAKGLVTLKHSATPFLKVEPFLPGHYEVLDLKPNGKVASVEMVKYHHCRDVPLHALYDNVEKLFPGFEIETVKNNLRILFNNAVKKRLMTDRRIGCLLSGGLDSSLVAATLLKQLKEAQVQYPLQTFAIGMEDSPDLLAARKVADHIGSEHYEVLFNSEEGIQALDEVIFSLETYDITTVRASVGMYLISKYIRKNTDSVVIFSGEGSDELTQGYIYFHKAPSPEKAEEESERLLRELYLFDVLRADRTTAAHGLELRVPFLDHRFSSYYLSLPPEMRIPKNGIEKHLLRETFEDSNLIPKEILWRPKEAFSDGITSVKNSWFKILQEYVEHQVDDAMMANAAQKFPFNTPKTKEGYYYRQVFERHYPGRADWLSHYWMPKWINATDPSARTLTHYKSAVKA
UniProt Q99758, sequence (Q99758 whole entry, looked up): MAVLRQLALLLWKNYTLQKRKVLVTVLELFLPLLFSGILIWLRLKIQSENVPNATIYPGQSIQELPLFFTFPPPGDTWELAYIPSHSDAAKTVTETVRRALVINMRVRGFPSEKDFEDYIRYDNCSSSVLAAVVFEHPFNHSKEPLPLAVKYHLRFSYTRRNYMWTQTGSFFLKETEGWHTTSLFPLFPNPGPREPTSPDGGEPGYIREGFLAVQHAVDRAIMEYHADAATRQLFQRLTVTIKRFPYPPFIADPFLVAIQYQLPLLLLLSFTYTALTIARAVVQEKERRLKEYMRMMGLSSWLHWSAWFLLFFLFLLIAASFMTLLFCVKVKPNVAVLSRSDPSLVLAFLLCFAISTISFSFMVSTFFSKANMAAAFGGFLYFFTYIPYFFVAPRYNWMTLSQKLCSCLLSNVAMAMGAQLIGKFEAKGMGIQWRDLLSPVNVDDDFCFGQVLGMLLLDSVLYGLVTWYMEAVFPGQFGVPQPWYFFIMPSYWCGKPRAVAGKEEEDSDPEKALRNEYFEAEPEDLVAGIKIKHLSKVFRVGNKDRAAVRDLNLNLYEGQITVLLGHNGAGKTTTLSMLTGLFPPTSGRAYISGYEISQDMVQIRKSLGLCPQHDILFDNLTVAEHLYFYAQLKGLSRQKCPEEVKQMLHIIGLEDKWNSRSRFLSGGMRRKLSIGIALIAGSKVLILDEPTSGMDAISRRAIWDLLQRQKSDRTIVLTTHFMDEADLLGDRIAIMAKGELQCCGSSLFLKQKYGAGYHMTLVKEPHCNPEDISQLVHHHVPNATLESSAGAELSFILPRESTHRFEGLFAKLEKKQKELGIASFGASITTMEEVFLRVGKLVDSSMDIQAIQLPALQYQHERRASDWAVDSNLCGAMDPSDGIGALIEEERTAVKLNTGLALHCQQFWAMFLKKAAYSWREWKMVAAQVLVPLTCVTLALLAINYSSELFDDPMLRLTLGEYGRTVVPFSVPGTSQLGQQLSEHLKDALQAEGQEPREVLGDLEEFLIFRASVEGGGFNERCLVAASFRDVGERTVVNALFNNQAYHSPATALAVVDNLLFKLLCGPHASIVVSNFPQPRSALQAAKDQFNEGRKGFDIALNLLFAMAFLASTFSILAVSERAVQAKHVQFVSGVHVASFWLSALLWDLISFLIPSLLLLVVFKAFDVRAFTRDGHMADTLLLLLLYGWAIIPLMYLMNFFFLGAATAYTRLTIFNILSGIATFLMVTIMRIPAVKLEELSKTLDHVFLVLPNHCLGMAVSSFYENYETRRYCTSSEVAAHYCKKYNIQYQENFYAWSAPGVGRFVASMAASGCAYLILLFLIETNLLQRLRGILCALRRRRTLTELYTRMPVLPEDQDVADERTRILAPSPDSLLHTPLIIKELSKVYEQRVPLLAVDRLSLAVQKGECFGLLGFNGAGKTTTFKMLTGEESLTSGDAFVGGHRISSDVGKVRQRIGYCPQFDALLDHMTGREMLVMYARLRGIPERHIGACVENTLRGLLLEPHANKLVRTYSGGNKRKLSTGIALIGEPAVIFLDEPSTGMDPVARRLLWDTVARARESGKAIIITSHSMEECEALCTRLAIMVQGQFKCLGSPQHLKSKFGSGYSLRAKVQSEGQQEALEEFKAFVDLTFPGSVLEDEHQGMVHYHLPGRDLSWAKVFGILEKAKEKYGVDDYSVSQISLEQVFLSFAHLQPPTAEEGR
UniProt Q9NWB6, sequence (Q9NWB6 whole entry, looked up): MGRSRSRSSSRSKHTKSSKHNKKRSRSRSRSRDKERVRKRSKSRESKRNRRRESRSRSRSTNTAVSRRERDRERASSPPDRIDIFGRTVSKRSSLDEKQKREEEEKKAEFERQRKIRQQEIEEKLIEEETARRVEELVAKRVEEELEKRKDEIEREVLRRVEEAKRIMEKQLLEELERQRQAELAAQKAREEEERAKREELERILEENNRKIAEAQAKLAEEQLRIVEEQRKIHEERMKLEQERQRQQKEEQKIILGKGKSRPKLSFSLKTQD
UniProt Q9UKV3, sequence (Q9UKV3 whole entry, looked up): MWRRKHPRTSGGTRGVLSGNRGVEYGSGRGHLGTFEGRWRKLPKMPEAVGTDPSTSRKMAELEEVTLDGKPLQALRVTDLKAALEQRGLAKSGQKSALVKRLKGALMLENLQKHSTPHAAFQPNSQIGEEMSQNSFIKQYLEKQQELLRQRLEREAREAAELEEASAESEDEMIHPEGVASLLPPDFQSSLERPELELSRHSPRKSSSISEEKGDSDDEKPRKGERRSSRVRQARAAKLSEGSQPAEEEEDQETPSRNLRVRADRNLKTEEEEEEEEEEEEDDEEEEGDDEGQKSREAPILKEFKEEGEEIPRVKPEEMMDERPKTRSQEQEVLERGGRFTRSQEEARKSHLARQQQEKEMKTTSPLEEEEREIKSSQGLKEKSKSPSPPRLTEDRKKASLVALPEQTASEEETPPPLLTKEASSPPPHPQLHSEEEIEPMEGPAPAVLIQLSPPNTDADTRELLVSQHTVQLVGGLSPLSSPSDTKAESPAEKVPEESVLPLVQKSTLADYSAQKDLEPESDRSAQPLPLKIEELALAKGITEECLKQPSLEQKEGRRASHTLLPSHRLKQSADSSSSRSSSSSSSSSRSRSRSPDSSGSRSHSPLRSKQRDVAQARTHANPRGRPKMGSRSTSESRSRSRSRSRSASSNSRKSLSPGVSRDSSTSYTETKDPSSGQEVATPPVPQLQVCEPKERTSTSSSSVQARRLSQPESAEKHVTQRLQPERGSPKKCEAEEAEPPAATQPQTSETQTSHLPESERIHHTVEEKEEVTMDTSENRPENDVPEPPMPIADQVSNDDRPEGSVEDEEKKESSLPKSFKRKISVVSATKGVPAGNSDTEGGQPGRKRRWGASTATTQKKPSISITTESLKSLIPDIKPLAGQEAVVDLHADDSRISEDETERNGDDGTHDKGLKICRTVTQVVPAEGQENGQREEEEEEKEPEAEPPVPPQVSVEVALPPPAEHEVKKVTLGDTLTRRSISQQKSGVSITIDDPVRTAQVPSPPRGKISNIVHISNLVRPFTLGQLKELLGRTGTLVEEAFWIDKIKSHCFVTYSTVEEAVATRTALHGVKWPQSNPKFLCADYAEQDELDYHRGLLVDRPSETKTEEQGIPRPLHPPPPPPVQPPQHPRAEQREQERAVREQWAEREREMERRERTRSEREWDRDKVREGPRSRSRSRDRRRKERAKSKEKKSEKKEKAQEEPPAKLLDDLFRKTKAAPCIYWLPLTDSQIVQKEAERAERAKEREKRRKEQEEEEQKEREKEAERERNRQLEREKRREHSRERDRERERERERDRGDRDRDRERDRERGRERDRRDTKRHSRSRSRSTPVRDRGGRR
UniProt Q93050, sequence (Q93050 whole entry, looked up): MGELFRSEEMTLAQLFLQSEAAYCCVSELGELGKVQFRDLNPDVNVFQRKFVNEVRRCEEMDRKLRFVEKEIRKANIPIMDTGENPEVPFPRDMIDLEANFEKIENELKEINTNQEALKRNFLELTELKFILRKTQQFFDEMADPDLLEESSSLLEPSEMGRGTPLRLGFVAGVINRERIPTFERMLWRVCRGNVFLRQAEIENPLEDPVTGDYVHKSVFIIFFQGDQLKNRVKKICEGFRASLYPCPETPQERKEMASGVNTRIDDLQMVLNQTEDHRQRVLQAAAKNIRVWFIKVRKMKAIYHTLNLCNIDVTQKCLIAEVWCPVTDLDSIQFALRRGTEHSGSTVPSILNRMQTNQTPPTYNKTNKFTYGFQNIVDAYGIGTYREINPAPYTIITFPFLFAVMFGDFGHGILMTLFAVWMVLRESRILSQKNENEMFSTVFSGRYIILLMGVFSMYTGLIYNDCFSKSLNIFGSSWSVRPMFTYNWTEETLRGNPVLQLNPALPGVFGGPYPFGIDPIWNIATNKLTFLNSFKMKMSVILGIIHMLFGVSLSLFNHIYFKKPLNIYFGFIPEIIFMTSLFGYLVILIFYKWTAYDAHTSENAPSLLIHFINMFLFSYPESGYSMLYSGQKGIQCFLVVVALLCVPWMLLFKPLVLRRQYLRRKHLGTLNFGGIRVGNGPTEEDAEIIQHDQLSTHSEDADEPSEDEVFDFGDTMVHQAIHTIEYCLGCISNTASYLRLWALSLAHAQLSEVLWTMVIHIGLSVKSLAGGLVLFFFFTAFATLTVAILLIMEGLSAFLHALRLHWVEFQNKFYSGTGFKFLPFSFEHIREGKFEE
UniProt Q9P287, sequence (Q9P287 whole entry, looked up): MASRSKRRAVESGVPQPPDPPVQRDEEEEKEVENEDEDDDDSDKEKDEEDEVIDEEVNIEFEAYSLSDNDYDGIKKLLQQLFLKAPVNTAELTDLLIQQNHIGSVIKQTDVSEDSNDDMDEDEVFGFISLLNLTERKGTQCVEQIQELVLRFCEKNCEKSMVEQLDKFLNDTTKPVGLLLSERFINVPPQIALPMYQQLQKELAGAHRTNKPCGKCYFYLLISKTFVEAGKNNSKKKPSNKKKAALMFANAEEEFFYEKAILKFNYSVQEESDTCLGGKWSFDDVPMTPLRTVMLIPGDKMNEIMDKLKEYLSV

log2 fold change, inactive:
ATP6V0A1 isoform 3 (UniProt Q93050) 0.052
ADPRHL2 (UniProt Q9NX46) 0.049
BUB1B isoform 3 (UniProt O60566) -0.038
ATP2A3 isoform 2 (UniProt Q93084) -0.04
ACIN1 (UniProt Q9UKV3) -0.012
AIP (UniProt O00170) 0.011
ATP1B3 (UniProt P54709) -0.052
ALDH9A1 (UniProt P49189) 0.043
ATP6V1C1 (UniProt P21283) 0.045
APPL1 (UniProt Q9UKG1) -0.029
AKAP8L (UniProt Q9ULX6) -0.027
ATP23 (UniProt Q9Y6H3) 0.033
ASNS (UniProt P08243) -0.008
ACTR1B (UniProt P42025) -0.017
ARPP19 (UniProt P56211) 0.014
ARHGAP1 (UniProt Q07960) -0.011
AGPAT3 isoform 3 (UniProt Q9NRZ7) 0.006
ATP13A2 (UniProt Q9NQ11) -0.042
ALDH6A1 (UniProt Q02252) -0.038
ATR (UniProt Q13535) 0.086
ARL2BP (UniProt Q9Y2Y0) -0.047
AUP1 (UniProt Q9Y679) 0.004
ADD1 isoform 3 (UniProt P35611) -0.018
BOP1 (UniProt Q14137) -0.014
ATP9B (UniProt O43861) -0.038
ABCC5 (UniProt O15440) -0.071
BST2 (UniProt Q10589) -0.013
AKT2 (UniProt P31751) 0.028
ABCA3 (UniProt Q99758) 0.031
ALG3 (UniProt Q92685) -0.011
BCCIP isoform 2 (UniProt Q9P287) -0.007
ABHD16A (UniProt O95870) 0.009
AKAP8 (UniProt O43823) -0.068
ARGLU1 (UniProt Q9NWB6) -0.235
ARFGAP1 (UniProt Q8N6T3) 0.035
AAR2 (UniProt Q9Y312) -0.137

Each target was assayed with C1CCN(C1)C(=O)NC2=CC=CC(=C2)NC3=NC=C(C(=N3)NCCC4=CN=CN4)Br in the same assay as above.
Summary of the method: as §1

log2 fold change, inactive:
ATP6V0A1 isoform 3 (UniProt Q93050) -0.066
ADPRHL2 (UniProt Q9NX46) 0.003
BUB1B isoform 3 (UniProt O60566) -0.031
ATP2A3 isoform 2 (UniProt Q93084) -0.025
ACIN1 (UniProt Q9UKV3) -0.041
AIP (UniProt O00170) 0.005
ATP1B3 (UniProt P54709) -0.024
ALDH9A1 (UniProt P49189) 0.035
ATP6V1C1 (UniProt P21283) -0.067
APPL1 (UniProt Q9UKG1) 0.014
AKAP8L (UniProt Q9ULX6) -0.053
ATP23 (UniProt Q9Y6H3) 0.007
ASNS (UniProt P08243) 0.002
ACTR1B (UniProt P42025) -0.02
ARPP19 (UniProt P56211) -0.024
ARHGAP1 (UniProt Q07960) 0.002
AGPAT3 isoform 3 (UniProt Q9NRZ7) 0
ATP13A2 (UniProt Q9NQ11) 0.035
ALDH6A1 (UniProt Q02252) -0.03
ATR (UniProt Q13535) -0.029
ARL2BP (UniProt Q9Y2Y0) -0.008
AUP1 (UniProt Q9Y679) -0.031
ADD1 isoform 3 (UniProt P35611) -0.018
BOP1 (UniProt Q14137) 0.043
ATP9B (UniProt O43861) 0.027
ABCC5 (UniProt O15440) -0.037
BST2 (UniProt Q10589) 0.066
AKT2 (UniProt P31751) -0.068
ABCA3 (UniProt Q99758) 0.094
ALG3 (UniProt Q92685) -0.133
BCCIP isoform 2 (UniProt Q9P287) -0.002
ABHD16A (UniProt O95870) -0.005
AKAP8 (UniProt O43823) 0.015
ARGLU1 (UniProt Q9NWB6) -0.02
ARFGAP1 (UniProt Q8N6T3) -0.037
AAR2 (UniProt Q9Y312) -0.008

Source: the supplement of paper PMC10849652
